Data reported in PubChem BioAssay AID1159580 (chemical genetic matrix, 2015).
Where “and” joins values, the source holds several entries; their conditions need not be identical. Identical values can stand only once. Hit rate of the full screen: of about 5,500 compounds, about 2,000 (36%) were called active. About 18% were inconclusive and are not listed. Cut-off read from the data, not from the text of the source: active = normalized growth mostly below about 0.91 (no sharp cut-off); inconclusive = no clear call, values can overlap the other calls; inactive = mostly above about 0.92. The list shows a part of the results.

Test: chemical genetic growth profiling, strain panel (AID 1159580);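 note: tested at 20 µM; growth read once vehicle control cultures reached saturation at 30 °C; 1 = growth at the plate median or of vehicle wells; lower values mean less growth of the strain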
Conditions: growth OD

Measured: normalized growth

CCOC(=O)C1=C(C)NC(C)=C(C(=O)OC)C1c1cccc([N+](=O)[O-])c1 (stereo unspecified)
inactive: S. cerevisiae deletion strains, locus YJL187C, strain SWE1, hits give low values 1.01 | S. cerevisiae deletion strains, locus YJR043C, strain POL32, hits give low values 1.01 | S. cerevisiae deletion strains, locus YJR075W, strain HOC1, hits give low values 0.995 and 0.989 | S. cerevisiae deletion strains, locus YKL009W, strain mrt4, hits give low values 1.01 | S. cerevisiae deletion strains, locus YKL068W, hits give low values 0.996 | S. cerevisiae deletion strains, locus YKL085W, strain MDH1 (second series), hits give low values 0.997 | S. cerevisiae deletion strains, locus YKL085W, strain MDH1, hits give low values 0.997 | S. cerevisiae deletion strains, locus YKL160W, strain elf1, hits give low values 1.01 | S. cerevisiae deletion strains, locus YKL190W, strain CNB1, hits give low values 0.99 | S. cerevisiae deletion strains, locus YKR001C, strain vps1, hits give low values 1 | S. cerevisiae deletion strains, locus YKR026C, strain gcn3, hits give low values 0.999 | S. cerevisiae deletion strains, locus YKR091W, strain srl3, hits give low values 1 | S. cerevisiae deletion strains, locus YLL001W, strain dnm1, hits give low values 1.02 | S. cerevisiae deletion strains, locus YLL026W, hits give low values 1 | S. cerevisiae deletion strains, locus YLL041C, strain sdh2, hits give low values 1.02 | S. cerevisiae deletion strains, locus YLR027C, strain aat2, hits give low values 1.01 | S. cerevisiae deletion strains, locus YLR039C, strain RIC1, hits give low values 0.968 | S. cerevisiae deletion strains, locus YLR058C, strain SHM2, hits give low values 0.999 | S. cerevisiae deletion strains, locus YLR102C, strain apc9, hits give low values 1 | S. cerevisiae deletion strains, locus YLR221C, strain rsa3, hits give low values 1.01 | S. cerevisiae deletion strains, locus YLR258W, strain gsy2, hits give low values 1.01 | S. cerevisiae deletion strains, locus YLR262C, strain YPT6 (second series), hits give low values 0.959 | S. cerevisiae deletion strains, locus YLR262C, strain YPT6, hits give low values 0.946 | S. cerevisiae deletion strains, locus YLR268W, strain sec22, hits give low values 0.984 | S. cerevisiae deletion strains, locus YLR320W, strain mms22, hits give low values 1 | S. cerevisiae deletion strains, locus YLR330W, strain CHS5, hits give low values 1.01 | S. cerevisiae deletion strains, locus YLR342W, strain FKS1 (second series), hits give low values 1.01 | S. cerevisiae deletion strains, locus YLR342W, strain FKS1, hits give low values 1.01 | S. cerevisiae deletion strains, locus YLR357W, strain rsc2, hits give low values 1.02 | S. cerevisiae deletion strains, locus YLR370C, strain arc18, hits give low values 1.01 | S. cerevisiae deletion strains, locus YLR371W, strain rom2, hits give low values 1.01 | S. cerevisiae deletion strains, locus YLR384C, strain iki3, hits give low values 0.998 | S. cerevisiae deletion strains, locus YLR418C, strain cdc73, hits give low values 0.967 | S. cerevisiae deletion strains, locus YML016C, strain PPZ1, hits give low values 1 | S. cerevisiae deletion strains, locus YML032C, strain rad52, hits give low values 1.02 | S. cerevisiae deletion strains, locus YML120C, strain ndi1, hits give low values 1.01 | S. cerevisiae deletion strains, locus YML124C, strain tub3, hits give low values 1 | S. cerevisiae deletion strains, locus YMR058W, strain fet3, hits give low values 1.02 | S. cerevisiae deletion strains, locus YMR078C, strain ctf18, hits give low values 0.999 | S. cerevisiae deletion strains, locus YMR125W, strain sto1, hits give low values 1.01 | S. cerevisiae deletion strains, locus YMR129W, hits give low values 0.999 | S. cerevisiae deletion strains, locus YMR205C, strain PFK2, hits give low values 0.991 | S. cerevisiae deletion strains, locus YMR223W, strain ubp8, hits give low values 1.01 | S. cerevisiae deletion strains, locus YMR231W, strain pep5, hits give low values 1.01 | S. cerevisiae deletion strains, locus YMR263W, strain SAP30, hits give low values 1.01 and 0.981 | S. cerevisiae deletion strains, locus YMR307W, strain GAS1, hits give low values 0.931 | S. cerevisiae deletion strains, locus YNL067W, strain RPL9B, hits give low values 0.996 | S. cerevisiae deletion strains, locus YNL071W, strain lat1, hits give low values 1.01 | S. cerevisiae deletion strains, locus YNL128W, strain TEP1, hits give low values 0.994 and 1.01 | S. cerevisiae deletion strains, locus YNL153C, strain GIM3, hits give low values 0.999 and 0.961 | S. cerevisiae deletion strains, locus YNL209W, strain ssb2, hits give low values 1.01 | S. cerevisiae deletion strains, locus YNL224C, strain SQS1, hits give low values 0.979 | S. cerevisiae deletion strains, locus YNL233W, strain BNI4, hits give low values 0.995 | S. cerevisiae deletion strains, locus YNL248C, strain rpa49, hits give low values 1.01 | S. cerevisiae deletion strains, locus YNL250W, strain rad50, hits give low values 1.01 | S. cerevisiae deletion strains, locus YNL271C, strain bni1, hits give low values 1.01 | S. cerevisiae deletion strains, locus YNL298W, strain CLA4, hits give low values 1.02 | S. cerevisiae deletion strains, locus YNL307C, strain MCK1, hits give low values 1.01 | S. cerevisiae deletion strains, locus YNL322C, strain KRE1 (second series), hits give low values 1.01 | S. cerevisiae deletion strains, locus YNL322C, strain KRE1, hits give low values 1 and 0.995 | S. cerevisiae deletion strains, locus YNR049C, strain mso1, hits give low values 1.01 | S. cerevisiae deletion strains, locus YNR052C, strain pop2, hits give low values 1.01 | S. cerevisiae deletion strains, locus YOL006C, strain TOP1, hits give low values 1.01 | S. cerevisiae deletion strains, locus YOL012C, strain htz1 0.79 | S. cerevisiae deletion strains, locus YOL147C, strain pex11, hits give low values 1.01 | S. cerevisiae deletion strains, locus YOR001W, strain rrp6, hits give low values 1.03 | S. cerevisiae deletion strains, locus YOR061W, strain CKA2, hits give low values 0.988 | S. cerevisiae deletion strains, locus YOR069W, strain VPS5, hits give low values 0.997 | S. cerevisiae deletion strains, locus YOR070C, strain gyp1, hits give low values 1.01 | S. cerevisiae deletion strains, locus YOR080W, strain dia2, hits give low values 1.01 | S. cerevisiae deletion strains, locus YOR083W, strain WHI5, hits give low values 1 | S. cerevisiae deletion strains, locus YOR106W, strain vam3, hits give low values 1.01 | S. cerevisiae deletion strains, locus YOR136W, strain idh2, hits give low values 1.02 | S. cerevisiae deletion strains, locus YOR144C, strain elg1, hits give low values 1 | S. cerevisiae deletion strains, locus YOR184W, strain ser1, hits give low values 1.01 | S. cerevisiae deletion strains, locus YOR265W, strain rbl2, hits give low values 1 | S. cerevisiae deletion strains, locus YOR270C, strain vph1, hits give low values 1.03 | S. cerevisiae deletion strains, locus YOR290C, strain snf2, hits give low values 1.01 | S. cerevisiae deletion strains, locus YOR316C, strain cot1, hits give low values 1 | S. cerevisiae deletion strains, locus YPL051W, strain arl3, hits give low values 1 | S. cerevisiae deletion strains, locus YPL055C, strain LGE1, hits give low values 0.95 and 1 | S. cerevisiae deletion strains, locus YPL078C, strain atp4, hits give low values 1.03 | S. cerevisiae deletion strains, locus YPL106C, strain sse1, hits give low values 1.04 | S. cerevisiae deletion strains, locus YPL240C, strain hsp82, hits give low values 1.01 | S. cerevisiae deletion strains, locus YPL241C, strain CIN2, hits give low values 0.977 | S. cerevisiae deletion strains, locus YPR119W, strain clb2, hits give low values 1 | S. cerevisiae deletion strains, locus YPR141C, strain kar3, hits give low values 1 | S. cerevisiae deletion strains, locus YPR163C, strain tif3, hits give low values 1.01 | S. cerevisiae deletion strains, locus YPR167C, strain met16, hits give low values 0.998 | S. cerevisiae deletion strains, strain wtn01, hits give low values 0.987 | S. cerevisiae strains, strain wild type, hits give low values 0.982
